Measurements taken from the supplement of paper PMC8728848.
The entries come from a sample that favours the strongest signals as a whole.

Legend:
Assay in all cases: glycan array binding signal (z-score within array); higher = stronger binding
Conditions in all cases: glycan notation: IUPAC condensed, linker removed
Fuc(a1-4)GlcNAc = system: Fuc(a1-4)GlcNAc
Summary of the method: (§1)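 From the Consortium for Functional Glycomics database, 3228 arrays were curated, keeping only those whose protein sequence was available. Binding is given as a within-array Z-score averaged across arrays sharing a protein sequence and across linkers. Negative Z-scores can be read as non-binding.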

Gal(a1-4)GlcNAc = system: Gal(a1-4)GlcNAc
Summary of the method: as §1

Fuc(b1-3)GlcNAc = system: Fuc(b1-3)GlcNAc
Summary of the method: as §1

[1] = system: Gal(a1-3)Gal(b1-3)GlcNAc(b1-6)GalNAc
Summary of the method: as §1

Gal(a1-3)Gal(b1-3)GlcNAc = system: Gal(a1-3)Gal(b1-3)GlcNAc
Summary of the method: as §1

[2] = system: Gal(a1-3)Gal(b1-4)GlcNAc(b1-2)Man(a1-3)[Gal(a1-3)Gal(b1-4)GlcNAc(b1-2)Man(a1-6)]Man(b1-4)GlcNAc(b1-4)GlcNAc
Summary of the method: as §1

[3] = system: Gal(a1-3)Gal(b1-4)GlcNAc(b1-2)Man
Summary of the method: as §1

Gal(a1-3)Gal = system: Gal(a1-3)Gal
Summary of the method: as §1

Gal(a1-4)Gal(b1-4)GlcNAc = system: Gal(a1-4)Gal(b1-4)GlcNAc
Summary of the method: as §1

[4] = system: Gal(a1-3)Gal(b1-3)GlcNAc(b1-2)Man(a1-3)[Gal(a1-3)Gal(b1-3)GlcNAc(b1-2)Man(a1-6)]Man(b1-4)GlcNAc(b1-4)GlcNAc
Summary of the method: as §1

[5] = system: Gal(a1-3)Gal(b1-4)GlcNAc(b1-6)GalNAc
Summary of the method: as §1

[6] = system: Gal(a1-3)Gal(b1-3)GlcNAc(b1-2)Man
Summary of the method: as §1

[7] = system: Gal(a1-3)Gal(b1-3)[Fuc(a1-4)]GlcNAc(b1-2)Man(a1-3)[Gal(a1-3)Gal(b1-3)[Fuc(a1-4)]GlcNAc(b1-2)Man(a1-6)]Man(b1-4)GlcNAc(b1-4)GlcNAc
Summary of the method: as §1

Gal(a1-3)Gal(b1-4)GlcNAc = system: Gal(a1-3)Gal(b1-4)GlcNAc
Summary of the method: as §1

[8] = system: Gal(a1-3)Gal(b1-4)[Fuc(a1-3)]GlcNAc(b1-2)Man(a1-3)[Gal(a1-3)Gal(b1-4)[Fuc(a1-3)]GlcNAc(b1-2)Man(a1-6)]Man(b1-4)GlcNAc(b1-4)GlcNAc
Summary of the method: as §1

Gal(a1-2)Gal = system: Gal(a1-2)Gal
Summary of the method: as §1

Gal(a1-4)Gal(b1-4)Glc = system: Gal(a1-4)Gal(b1-4)Glc
Summary of the method: as §1

[9] = system: Gal(a1-3)Gal(b1-4)[Fuc(a1-3)]GlcNAc
Summary of the method: as §1

[10] = system: Gal(a1-3)Gal(b1-4)GlcNAc(b1-3)GalNAc
Summary of the method: as §1

[11] = system: Gal(a1-3)[Gal(a1-4)]Gal(b1-4)GlcNAc
Summary of the method: as §1

Substance: AgI/IIC123-GFP (Streptococcus mutans)
- glycan array binding signal (z-score) (Fuc(a1-4)GlcNAc): 6.16
- glycan array binding signal (z-score) (Gal(a1-4)GlcNAc): 0.706

Substance: LcI (Legionella pneumophila)
- glycan array binding signal (z-score) (Fuc(b1-3)GlcNAc): 0.056
- glycan array binding signal (z-score) [1]: 4
- glycan array binding signal (z-score) (Gal(a1-3)Gal(b1-3)GlcNAc): 4.41
- glycan array binding signal (z-score) [2]: 0.12
- glycan array binding signal (z-score) [3]: -0.012
- glycan array binding signal (z-score) (Gal(a1-3)Gal): -0.38
- glycan array binding signal (z-score) (Gal(a1-4)Gal(b1-4)GlcNAc): -0.363

Substance: Wza (Escherichia coli), P0A930
- glycan array binding signal (z-score) (Fuc(b1-3)GlcNAc): 1.51
- glycan array binding signal (z-score) [4]: 0.652
- glycan array binding signal (z-score) [5]: 3.84

Substance: Actinohivin (Actinomycete K97)
- glycan array binding signal (z-score) (Fuc(b1-3)GlcNAc): -0.17
- glycan array binding signal (z-score) [6]: 0.041
- glycan array binding signal (z-score) [7]: 0.526
- glycan array binding signal (z-score) (Gal(a1-3)Gal(b1-4)GlcNAc): -0.163
- glycan array binding signal (z-score) [8]: 0.092

Substance: Epa22
- glycan array binding signal (z-score) (Gal(a1-2)Gal): -0.244
- glycan array binding signal (z-score) [6]: -0.377
- glycan array binding signal (z-score) (Gal(a1-4)Gal(b1-4)Glc): -0.375
- glycan array binding signal (z-score) (Gal(a1-4)GlcNAc): 10.5

Substance: SpGH101 (Streptococcus pneumoniae), Q8DR60
- glycan array binding signal (z-score) [7]: 0.17
- glycan array binding signal (z-score) (Gal(a1-3)Gal(b1-4)GlcNAc): -0.162

Substance: AgI/II Vhelical-GFP (Streptococcus mutans)
- glycan array binding signal (z-score) (Fuc(a1-4)GlcNAc): 19.1
- glycan array binding signal (z-score) (Fuc(b1-3)GlcNAc): -0.193
- glycan array binding signal (z-score) [6]: -0.049
- glycan array binding signal (z-score) [8]: -0.151
- glycan array binding signal (z-score) [9]: -0.245

Substance: SiiE (Salmonella typhimurium), A0A0H3NVH0
- glycan array binding signal (z-score) (Gal(a1-3)Gal(b1-3)GlcNAc): 0.637

Substance: BambL (Burhholderia ambifaria), Q0B4G1
- glycan array binding signal (z-score) (Fuc(a1-4)GlcNAc): 6.86
- glycan array binding signal (z-score) (Fuc(b1-3)GlcNAc): 4.1
- glycan array binding signal (z-score) [10]: -0.314
- glycan array binding signal (z-score) [11]: -0.316
